Reference: PubChem BioAssay
This is one part of the list. Activity calls are given as the source filed them.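 The calls were made as follows: active = inhibition above a cutoff equal to the mean inhibition of all tested compounds plus 3 SD (cut at about 30% in these data); inactive = the rest.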

Molecular target: Bcl-2-like protein 1 (Homo sapiens) (UniProt Q07817)
Assay: Bcl-xL BH3-peptide displacement, hit confirmation – biochemical, fluorescence polarization, counter-screen for MCL1 inhibitor project (AID 2166)
Settings: GST-Bcl-xL / FITC-Bim BH3 peptide FP binding; at 10.9 µM; active compounds read high

Sequence of Bcl-2-like protein 1 (Homo sapiens) (Q07817 whole entry, looked up): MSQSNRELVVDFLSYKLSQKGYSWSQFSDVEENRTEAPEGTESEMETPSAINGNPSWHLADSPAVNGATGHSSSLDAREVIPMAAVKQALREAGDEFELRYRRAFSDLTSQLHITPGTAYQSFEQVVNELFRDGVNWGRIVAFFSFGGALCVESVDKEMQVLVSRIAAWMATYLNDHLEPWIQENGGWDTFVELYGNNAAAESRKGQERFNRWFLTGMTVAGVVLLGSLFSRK

Row | SMILES | inhibition
1 | O=S(=O)([N-]c1nc2ccccc2nc1-[n+]1ccc(Cc2ccccc2)cc1)c1ccc(Br)s1 | 33.4% (active)
2 | CCCn1c(O)c(CN2CCCC(C)C2)c(C)c(C#N)c1=O (stereo not given) | 36.2% (active)
3 | COc1ccc2[nH]c(C)c(CCN(Cc3cccs3)C(=S)Nc3ccccc3OC)c2c1 | 14.6% (inactive)
4 | COCCn1c(N)c(NCc2ccccc2)c(=O)[nH]c1=O | 37.1% (active)
5 | COc1ccc(C2C=C(c3ccc(Br)cc3)Nc3nc(NS(C)(=O)=O)nn32)cc1 (stereo not given) | 133% (active)
6 | O=C(C1=C(O)C(=O)N(c2ncccn2)C1c1cccs1)c1ccco1 (stereo not given) | 59.5% (active)
7 | CN(C)c1ccc(Nc2c3c4c(cccc4n(C)c2=O)C(=O)c2ccccc2-3)cc1 | 80.1% (active)
8 | O=c1[nH]c2ccccc2n2c(-c3ccccc3)nnc12 | 36.7% (active)
9 | COC/C=C/C1=CC2=CC(=O)C(C)(OC(=O)CCC(=O)OC)C(=O)C2=CO1 (stereo not given) | 43.5% (active)
10 | Cc1ccc(C2Nc3cccc4cccc(c34)N2)cc1 | 13.9% (inactive)
11 | Cc1ccc(C(=O)O)cc1-c1ccc(/C=C2\SC(=O)N(CC(=O)Nc3ccc4c(c3)OCO4)C2=O)o1 | 18.5% (inactive)
12 | N/C(=N\OC(=O)CCc1ccccc1)c1ccc(Cl)cc1 | 1.43% (inactive)
13 | CN1C(=O)/C(=C/c2ccco2)SC1=Nc1cccc(C(=O)O)c1 | 93% (active)
14 | CC/C(C)=N/Nc1nc2sc3c(c2c(=O)[nH]1)CC(C)(C)OC3 | 34.7% (active)
15 | CN1c2ccc(C=O)c3c(C=O)ccc(c23)N(C)C1(C)C | 126% (active)
16 | O=C(COC(=O)c1ccccc1C(=O)N1CCN(c2ccccc2)CC1)NCc1ccccc1 | 22.1% (inactive)
17 | C=CCOc1cccc(C2C(C(=O)c3ccc(C)o3)=C(O)C(=O)N2c2nnc(C)s2)c1 (stereo not given) | 70.1% (active)
18 | O=C(O)c1ccccc1N=N/C(=N/Nc1cc(S(=O)(=O)O)ccc1O)c1ccccc1 | 29.1% (inactive)
19 | COC(=O)[C@H]1[C@H]2C[C@H]3c4[nH]c5ccccc5c4CCN3C[C@@H]2CC[C@@H]1O | 88.6% (active)
20 | CCCn1c(C2CCCN2c2nc(-c3ccc(C)cc3)cs2)nc2cc(Cl)c(N3CCCCC3)cc21 (stereo not given) | 4.86% (inactive)

Row | SMILES | inhibition
21 | COc1ccc(Nc2cc(Cl)ccc2C(=O)O)cn1 | 38.7% (active)
22 | Oc1ccc2ccccc2c1N=Nc1nccs1 | -28.4% (inactive)
23 | COCCN(CCOC)c1nc(N)c2c(N)nc3c(c2c1C#N)CC(=O)N3Cc1ccc(Cl)cc1 | 9.48% (inactive)
24 | COC(=O)C[n+]1cccc2ccccc21 | 142% (active)
25 | Cc1ccc(NC(=O)c2cc(-c3ccc(C)o3)nc3ccccc23)nc1 | 12.4% (inactive)
26 | O=c1[nH]c(=S)[nH]c2[nH]c(=S)[nH]c12 | 42.2% (active)
27 | Cc1ccc(C(=O)NC(=S)Nc2ccc(N3CCOCC3)cc2)cc1 | 8.63% (inactive)
28 | Fc1ccc(CNc2nc3ccccc3n3nnnc23)cc1 | 36.6% (active)
29 | O=C(COC(=O)Cn1cnc2ccccc21)Nc1cccc2c1C(=O)c1ccccc1C2=O | 88.4% (active)
30 | COC(=O)c1sc(NC(=S)NC(=O)c2ccc(C)cc2)nc1C | 12.1% (inactive)
31 | COc1cc([C@H](Cc2ccccc2)NC(C)=O)oc(=O)c1 | 37.8% (active)
32 | O=C1c2ccccc2C(=O)c2c1cccc2N1CCN(CCO)CC1 | 43.9% (active)
33 | C1=C(N2CCOCC2)/C(=C/c2nc3ccccc3[nH]2)CC1 | 55.3% (active)
34 | COc1ccc(Cl)cc1NC(=O)CCS(=O)(=O)c1ccc(Br)cc1 | 6.91% (inactive)
35 | Cc1nnc(NC(=O)/C=C/c2ccco2)s1 | 11.6% (inactive)
36 | C=CCNc1nnc(SCC(=O)N2CCCCC2)c2ccccc12 | 55.6% (active)
37 | CC(C)(C)OC(=O)NCCCC1=CC2=CC(=O)C(C)(OC(=O)c3ccco3)C(=O)C2=CO1 (stereo not given) | 26.3% (inactive)
38 | Cc1ccc(S(=O)(=O)C(C#N)c2nc3ccccc3nc2N2CCCC2)cc1C (stereo not given) | 74.9% (active)
39 | Cc1ccc(/C=C(\C#N)C(=O)Nc2cccc3ncccc23)o1 | 23.1% (inactive)
40 | Cn1c2ccccc2c(=O)c2c(=O)n(Cc3ccco3)c(COc3ccccc3)nc21 | 38.4% (active)
